# Sfp PPTase inh: inhibitors of Bacillus subtilis Sfp phosphopantetheinyl transferase; AID 1490; Q9F4F7; actives 3.5% (n = 310,000); Biochemical Sfp PPTase activity, qHTS; Potency, µM, usual class: inhibitors;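 further: the enzyme is Sfp with the accession as filed and its product quenches rhodamine fluorescence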
#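 Fluorescence-quenching assay: 15 nM Sfp-PPTase preincubated 15 min at room temperature with compound, then 5 uM rhodamine-CoA and 12.5 uM BHQ-2-labelled YbbR peptide added. Fluorescence (ex 525/em 598 nm) read at start and after 30 min; difference gives rate.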
# PLK1 PBD block: PLK1 (human) polo-box domain binding inhibition | Plk1 PBD binding of FITC phosphopeptide, fluorescence polarization | actives 2.8% (n = 360,000) | Potency, µM, actives largely listed as inhibitors | P53350; further: series mostly up to about 57 µM; nearly all actives have a fitted effect of over 65% in size
# JMJD2A Tudor: JMJD2A Tudor domain (human) inhibition | O75164 | AlphaScreen JMJD2A-Tudor / H3K4me3 peptide binding | actives 4.4% (n = 390,000) | Potency, µM (highest dose often 114 µM), hits mostly inhibitors; further: nearly all actives have a fitted effect of over 50% in size
# G9a inh: G9a (human) methyltransferase inhibition; G9a H3K9 monomethylation, AlphaScreen, 2 h; Q96KQ7; actives 8.8% (n = 350,000); Potency, µM (doses to about 102 µM), actives largely listed as inhibitors; further: nearly all actives have a fitted effect of over 75% in size
# Target sequence (Q96KQ7 913-1193 limits assumed): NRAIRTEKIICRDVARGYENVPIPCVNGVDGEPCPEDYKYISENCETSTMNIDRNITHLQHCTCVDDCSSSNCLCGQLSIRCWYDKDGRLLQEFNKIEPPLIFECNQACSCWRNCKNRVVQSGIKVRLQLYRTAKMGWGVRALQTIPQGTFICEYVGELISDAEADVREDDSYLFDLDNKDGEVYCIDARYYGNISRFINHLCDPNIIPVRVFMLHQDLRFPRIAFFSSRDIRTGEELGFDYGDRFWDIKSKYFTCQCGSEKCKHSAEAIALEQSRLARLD
#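 AlphaScreen read-out: biotin-H3K9 peptide (500 nM) methylation by 20 nM enzyme with 20 uM SAM, 2 h at room temperature after 15 min compound preincubation; anti-monomethyl H3K9 antibody plus donor/acceptor beads, 10 min dark.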
# HP1b chromo inh: HP1-beta chromodomain-methylated histone interaction inhibition; actives 0.56% (n = 390,000); P83916; Potency, µM (doses to about 114 µM), most hits filed as inhibitors; AlphaScreen HP1-beta / biotin-H3K9me3 peptide binding; further: nearly all actives have a fitted effect of over 70% in size
# Target sequence (P83916 whole entry, looked up): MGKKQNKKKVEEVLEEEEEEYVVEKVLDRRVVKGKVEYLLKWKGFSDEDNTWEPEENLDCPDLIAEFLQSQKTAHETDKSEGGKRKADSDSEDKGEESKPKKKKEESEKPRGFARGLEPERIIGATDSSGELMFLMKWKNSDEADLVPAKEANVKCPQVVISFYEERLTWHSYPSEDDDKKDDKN
#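 HP1-beta protein (50 nM final) preincubated 30 min at room temperature with biotinylated H3(1-18)K9me3 peptide (50 nM) in PBS pH 7.4, 0.01% Tween-20, then compound added for 30 min. AlphaScreen streptavidin donor/nickel chelate acceptor beads (10 ug/mL final), 30 min dark, luminescence read.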
# BAZ2B block: inhibitors of human BAZ2B bromodomain; Q9UIF8; AlphaScreen BAZ2B-H3K14Ac peptide displacement; Potency, µM (highest dose often 114 µM), most hits filed as inhibitors; actives 4.4% (n = 360,000); AID 504333; further: nearly all actives have a fitted effect of over 60% in size
#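 Inhibition is scored as reduced AlphaScreen emission. The BAZ2B/b-H3(5-23)K14Ac complex (50 nM each) in PBS pH 7.4, 0.01% Tween-20 meets compound (up to 110 uM) for 30 min at RT before bead addition.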
# Hits are given with their value; . = inactive; ? = inconclusive; / = no result shown; [ ] = remark or other dose. The list is not random: actives were taken first. Their share in the collection is about 12%. The call rests on the fitted dose curve; in most records, active means well fitted curve in the direction sought with a large enough effect; inconclusive means small, poorly fitted or top-dose-only effect, or another doubt; inactive means no such curve, though single readings can be large; an effect the other way counts as inactive or inconclusive.
SMILES,Sfp PPTase inh,PLK1 PBD block,JMJD2A Tudor,G9a inh,HP1b chromo inh,BAZ2B block
N#Cc1cccc(NC(=O)N2CCC3(CC2)CCN(C(=O)c2csnn2)CC3)c1,.,/,/,.[12.7 µM],/,/
CCOC(=O)[C@]12CCC=C1N(Cc1ccccc1)C(=O)[C@H](CC(=O)NCc1ccccc1)C2,/,.,/,/,/,/
CCCC1(C(=O)OC)C=C2C(=C(C(C)C)C(=O)C2C)CN1 (stereo unspecified),.,/,/,/,/,/
O=C(CN1CCN(S(=O)(=O)c2ccc(Cl)cc2)CC1)Nc1ccc2c(c1)OCO2,.,27µM,.[11.4 µM],.,.,.
O=C(CSc1n[nH]c(=O)[nH]c1=O)Nc1ccc2c(c1)C(=O)c1ccccc1C2=O,.,6.7µM,?,/,11µM,50µM
Cc1cccc(C(=O)n2nc(-c3cccnc3)nc2NCc2ccccc2)c1,/,/,.,.,.,.
CCOC(=O)c1c(C)[nH]c(O)c1C=Nc1ccc(C(F)(F)F)cc1,.,.,?,44.7µM,.,.
Cc1cccc(CSc2ncc(CO)n2Cc2ccc(F)cc2)c1,/,/,.,?,.,?
Cc1ccc(NC(=O)CSc2ncn[nH]2)cc1,.,.,.,.,.,.
N#Cc1cc2ccccc2nc1SCc1ccccn1,.,.,.,35µM,.,.
CCc1ccccc1NC(=O)c1ccc2c(c1)N(Cc1cc(C)ccc1C)C(=O)c1ccccc1S2(=O)=O,/,/,.,.,.,.
Oc1ccccc1/C=N/n1cnn(Cc2ccccc2Cl)c1=S,?,4.74µM,17.8µM,3.55µM,.,.
CCn1c(-c2cc(-c3ccc(C)c(C)c3)nc3ccccc23)n[nH]c1=S,.,/,/,39.8µM,/,?
CC1c2cc3c(cc2CCN1CC(=O)Nc1ccc(S(=O)(=O)N2CCCC2)cc1)OCCCO3 (stereo unspecified),.,.,.,71µM,.,?
O=[N+]([O-])c1ccc(CN2CCN(Cc3c[nH]c4ccccc34)CC2)cc1,?,.,7.94µM,8.91µM,?,22.4µM
CCC(CC)C(=O)Nc1nnc(S(=O)(=O)N2CCCc3ccccc32)s1,.,.,.,.,.,.
Cc1ccccc1NC(=O)c1sc2nc3n(c(=O)c2c1C)N=C(c1ccccc1)CS3,/,/,.,.,.,?
CCN(CC)c1ccc(NC(=O)CN(C)S(=O)(=O)c2cccc3nsnc23)c(C)c1,/,/,?,18µM,?,/
CCOC(=O)C1=C(C)N=C2c3ccccc3C(=O)C2C1c1ccc(Cl)cc1 (stereo unspecified),.,.,39.8µM,39.8µM,?,12.6µM
Cc1ccc(C)c(N2CCN(c3nc4c(S(=O)(=O)c5ccccc5)nnn4c4ccc(Cl)cc34)CC2)c1,/,/,.,.,.,.
COc1cccc(C(=O)NNC(=O)Cc2ccc(Cl)cc2)c1,.,.,.,.,.,.
COc1cccc(OC)c1OCCCNC1CCCC1,.,.,25.1µM,/,?,?
COc1cc(NC(=O)CSc2nnc3c4ccccc4n(C)c3n2)cc(OC)c1OC,/,/,.,/,.,/
Cc1ccc(-n2ncc3c(Nc4ccc(Oc5ccccc5)cc4)ncnc32)c(C)c1,/,/,.,.,.,.
C#CCOCCOCCOCCNc1nc(N2CCOCC2)nc(N2CCN(C(=O)[C@H](Cc3ccc(O)cc3)n3cc([C@@H](N)CC(C)C)nn3)CC2)n1,.,.,.,?,.,.
SMILES,Sfp PPTase inh,PLK1 PBD block,JMJD2A Tudor,G9a inh,HP1b chromo inh,BAZ2B block
COc1ccc(NC(=O)CSc2nncn2N)c(OC)c1,.,.,.,.,.,.
COc1ccc(Cl)cc1NC(=S)NNC(=O)c1cccs1,.,.,?,28µM,.,.
C=CCn1cccc(C(=O)Nc2ccc(C)cc2)c1=O,.,.,.,.,.,.
COc1ccc(N2CCN(C(=O)Cc3coc4cc(C)ccc34)CC2)cc1,.,.,.,45µM,.,40µM
CC(C)(C)C1CCc2c(sc(N)c2C(N)=O)C1 (stereo unspecified),50µM,?,.,4µM,.,.
O=C1CN(C(=O)COC(=O)c2ccc(Cl)c(S(=O)(=O)N3CCCCC3)c2)c2ccccc2N1,/,.,.,/,.,/
CCN(CC)c1ccc(NC(=O)CCCN2C(=O)C(c3ccccc3)Oc3cccnc32)c(C)c1 (stereo unspecified),/,/,.,2.82µM,.,.
Cc1ccoc1C(=O)N1CCCCC1C(=O)O (stereo unspecified),.,15µM,.[11.4 µM],.,?,/
Cc1cccc(CNC(=O)c2ccc(Cn3c(SCc4ccccc4)nc4cccnc43)cc2)c1,/,/,.,.,.,.
COc1ccc(C2CC(=O)c3sc(NC(C)=O)nc3C2)cc1 (stereo unspecified),.,?,.,39.8µM,.,.
COc1ccccc1NS(=O)(=O)c1cn(C)c(C)n1,/,/,.,.,.,.
Cc1ccc(-c2ccc(NC(=O)C3C4C=CC(C4)C3C(=O)O)cc2)o1 (stereo unspecified),2.2µM,.,.,16µM,.,?
CC(=O)N1c2ccccc2NC2=C(C(=O)CC(C)(C)C2)C1c1cccn1C (stereo unspecified),.,.,.,.,.,.
COc1ccc(C(=O)N2CCCC(C)(C(=O)NS(=O)(=O)C3CC3)C2)cc1 (stereo unspecified),/,.,/,/,/,/
CCOC(=O)Cn1c(COc2ccccc2OC)[n+](C)c2ccccc21,/,.,.,/,.,/
CN(C(=O)CSc1ncnc2sc3c(c12)CCCC3)C1CCS(=O)(=O)C1 (stereo unspecified),/,.,.,/,.,/
Cc1nc(Nc2ccccc2)sc1C(=O)c1ccccc1,.,.,.,/,.,.
CC(=O)c1ccc(-n2c(-c3cc(-c4ccco4)[nH]n3)n[nH]c2=S)cc1,50.1µM,.,?,?,.,?
Cc1ccc(/C(O)=C2\C(=O)C(=O)N(C)C2c2cccc([N+](=O)[O-])c2)cc1 (stereo unspecified),.,.,.,79µM,.,.
Cc1nc(/C=[N+](\[O-])C(C)(C)/C=N/O)n(O)c1C,.,.,7.94µM,?,.,50.1µM
Cc1ccc2[nH]c3ccccc3c(=O)c2c1,.,.,.,.,.,.
CC(=O)Oc1cc2c(C(=O)NCCCN3CCOCC3)c(C)oc2c2ccccc12,.,29.9µM,.[11.4 µM],.[2.33 µM],.,.
Clc1ccc(-c2c[n+]3c(n2-c2ccccc2)SCC3)cc1,.,.,.,56µM,.,.
CCOC(=O)Cc1nn2c(=O)cc(C)nc2s1,.,.,.,.[12.7 µM],.,79.4µM
COc1ccc(S(=O)(=O)N2CCN(c3nc(-c4ccccc4)nc4ccccc34)CC2)cc1,/,/,?,/,.,/

# Screening results deposited in PubChem BioAssay by National Center for Advancing Translational Sciences (NCATS).
